Some test systems named below: HCT-15 colon; HT29 colon; SNB-75 CNS; U251 CNS; PC-3 prostate; SK-MEL-5 melanoma; UACC-62 melanoma; LOX IMVI melanoma; SK-MEL-28 melanoma; SK-MEL-2 melanoma; EKVX NSCLC; SN12C renal; UO-31 renal; TK-10 renal; ACHN renal; CAKI-1 renal; CCRF-CEM leukemia; MOLT-4 leukemia; A498 renal.
Assay in all cases: NCI-60 one-dose screen, 48 h (100 = growth as untreated, 0 = no growth, -100 = all killed)
Conditions in all cases: 10 µM unless noted

About 83,000 compounds went through this panel and 20% of them were active in at least one assay; those are over-represented in the sample as a whole.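 Method: cells in 96-well plates; compound added at one concentration; 48 h incubation; percent growth measured; values under 10 scored active.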 Unmarked numbers belong to inactive results. Active and inactive are the calls of the source.

For the compound `NC(=O)c1cc(I)ccc1NC(=O)/C=C/c1ccccc1`, the growth in the experiment on HCT-15 colon is 24.5%; in the experiment with HT29 colon, 22.1%; in the experiment with SNB-75 CNS it was 30.1%; in the experiment with U251 CNS, 21.8%; with PC-3 prostate it was 15.4%; in the experiment with SK-MEL-5 melanoma, 24.5%. Also, the growth in the experiment on UACC-62 melanoma was 64.9%; in the experiment on LOX IMVI melanoma, 35.1%; in the experiment on SK-MEL-28 melanoma, 12%; in the experiment on SK-MEL-2 melanoma, -31.7% (active); in the experiment with EKVX NSCLC, 36.1%; in the experiment on SN12C renal it was 31.5%. In addition, the growth in the experiment with UO-31 renal was 28.1%; in the experiment on TK-10 renal it was 60.8%; with ACHN renal, 38.2%; in the experiment on CAKI-1 renal, 25.6%; in the experiment on CCRF-CEM leukemia, 11.9%; in the experiment with MOLT-4 leukemia, 4.56% (active).
Consider `O=CN1N=C(c2cccc(Nc3ccnc4cc(Cl)ccc34)c2)CC1c1ccccc1` (centres undefined), for which the growth in the experiment with HCT-15 colon was 19.6%; with HT29 colon, -2% (active); with SNB-75 CNS it was -9.35% (active); in the experiment with U251 CNS, 16.9%; in the experiment on PC-3 prostate it was 24.2%; with SK-MEL-5 melanoma, 17.9%. For the same compound, the growth is 34.7% in the experiment with UACC-62 melanoma; 20.6% in the experiment on LOX IMVI melanoma; 49.5% in the experiment with SK-MEL-28 melanoma; 1.53% (active) with SK-MEL-2 melanoma; 34.3% in the experiment on EKVX NSCLC; 30.9% in the experiment with SN12C renal. For the same compound, the growth in the experiment on UO-31 renal was 10.6%; in the experiment on ACHN renal it was 30.3%; in the experiment on CAKI-1 renal, 11.8%; in the experiment on A498 renal, 5.63% (active); in the experiment on CCRF-CEM leukemia it was 8.4% (active).
Consider `OCCn1cc(-c2nc(-c3c[nH]c4ncccc34)cs2)c2ccccc21`, for which the growth in the experiment on HCT-15 colon was 55.9%; in the experiment with HT29 colon, 95%; in the experiment with SNB-75 CNS, 55.2%; with U251 CNS, 78.9%; in the experiment on PC-3 prostate, 61.8%; with SK-MEL-5 melanoma, 77.5%. The growth in the experiment on UACC-62 melanoma is 69.9%; in the experiment on LOX IMVI melanoma, 77.7%; in the experiment on SK-MEL-28 melanoma, 104%; in the experiment with SK-MEL-2 melanoma, 98.6%; in the experiment on EKVX NSCLC it was 32%; in the experiment on SN12C renal, 80%. Further, the growth with UO-31 renal was 37.8%; with ACHN renal, 69.3%; in the experiment on CAKI-1 renal it was 73.7%; in the experiment on CCRF-CEM leukemia, 84.8%; with MOLT-4 leukemia, 71.2%.
`C/C(Cc1ccc(Cl)cc1)=C(\c1ccc(O)cc1)c1ccc(Cl)cc1`: the growth with HCT-15 colon is 85.3%; in the experiment on HT29 colon, 90.9%; with SNB-75 CNS it was 94.7%; in the experiment with U251 CNS, 102%; with PC-3 prostate it was 71.8%; in the experiment with SK-MEL-5 melanoma it was 100%. The growth is 84.6% in the experiment with UACC-62 melanoma; 89.9% in the experiment with LOX IMVI melanoma; 95.1% in the experiment on SK-MEL-28 melanoma; 90.9% in the experiment on SK-MEL-2 melanoma; 83.9% in the experiment on EKVX NSCLC; 95.1% in the experiment on SN12C renal. Besides, the growth was 85.1% in the experiment with UO-31 renal; 95.3% in the experiment with TK-10 renal; 99.5% with ACHN renal; 84.7% in the experiment on CAKI-1 renal; 116% in the experiment with A498 renal; 92.2% in the experiment with CCRF-CEM leukemia. In the experiment with MOLT-4 leukemia, the growth is 81%.
Consider `C=CC[Se]C(=O)Cc1c(C)n(C(=O)c2ccc(Cl)cc2)c2ccc(OC)cc12`, for which the growth in the experiment with HCT-15 colon is 6.96% (active); in the experiment with HT29 colon, 9.35% (active); in the experiment with SNB-75 CNS, -68.6% (active); in the experiment with U251 CNS, -58.7% (active); in the experiment with PC-3 prostate, -36% (active); in the experiment with SK-MEL-5 melanoma it was -69.7% (active). Besides, the growth in the experiment on UACC-62 melanoma is -66.1% (active); in the experiment with LOX IMVI melanoma it was 7.91% (active); in the experiment with SK-MEL-28 melanoma it was -16% (active); in the experiment on SK-MEL-2 melanoma it was 8.51% (active); in the experiment on EKVX NSCLC, -62.6% (active); with SN12C renal, -30.4% (active). Further, the growth with UO-31 renal was -80% (active); in the experiment on TK-10 renal it was -33.5% (active); in the experiment on ACHN renal it was -61% (active); in the experiment with CAKI-1 renal it was -59.3% (active); in the experiment on A498 renal it was -28.1% (active); in the experiment with CCRF-CEM leukemia it was 10.5%. The growth with MOLT-4 leukemia is 5.11% (active).
Regarding `CCSc1nc2scc(C)c2c(=O)[nH]1`, the growth with HCT-15 colon was 104%; with HT29 colon it was 105%; in the experiment with SNB-75 CNS, 90.2%; with U251 CNS, 97.1%; with PC-3 prostate, 98.7%; with SK-MEL-5 melanoma it was 99.9%. Moreover, the growth is 94.1% with UACC-62 melanoma; 99.7% with LOX IMVI melanoma; 105% in the experiment with SK-MEL-28 melanoma; 105% in the experiment on SK-MEL-2 melanoma; 97.7% with EKVX NSCLC; 99.4% in the experiment on SN12C renal. Moreover, the growth in the experiment on UO-31 renal is 88.6%; in the experiment on TK-10 renal, 110%; with ACHN renal, 101%; with CAKI-1 renal, 92.3%; in the experiment on CCRF-CEM leukemia, 99.2%; with MOLT-4 leukemia, 96%.
For `CSc1oc(C)nc1[P+](c1ccccc1)(c1ccccc1)c1ccccc1`, the growth was 104% in the experiment on HCT-15 colon; 53.9% with HT29 colon; 75.9% with SNB-75 CNS; 42.2% with U251 CNS; 52.1% with PC-3 prostate; -9.07% (active) in the experiment with SK-MEL-5 melanoma. Also, the growth is 47.2% in the experiment on UACC-62 melanoma; 28.7% in the experiment with LOX IMVI melanoma; 61.1% with SK-MEL-28 melanoma; 84.4% in the experiment on SK-MEL-2 melanoma; 73.8% in the experiment on EKVX NSCLC; 82.2% in the experiment with SN12C renal. The growth in the experiment with UO-31 renal was 102%; with TK-10 renal it was 88.2%; in the experiment on ACHN renal, 97.6%; in the experiment with CAKI-1 renal it was 88%; with A498 renal, 64.5%; in the experiment on CCRF-CEM leukemia, 51.8%. Also, the growth in the experiment on MOLT-4 leukemia was 68%.
`CCOC(=O)c1cc(C(=O)c2cc(OC)c(OC)c(OC)c2)n2ncccc12`: the growth in the experiment on HCT-15 colon was 24%; with HT29 colon, 3.66% (active); in the experiment on SNB-75 CNS, 34%; in the experiment with U251 CNS, 14.8%; with PC-3 prostate it was 21.1%; in the experiment with SK-MEL-5 melanoma, 25.9%. In addition, the growth with UACC-62 melanoma was 29.5%; in the experiment with LOX IMVI melanoma, 42.5%; in the experiment with SK-MEL-28 melanoma it was 67.7%; in the experiment on SK-MEL-2 melanoma, 57.7%; in the experiment with EKVX NSCLC it was 37.6%; in the experiment on SN12C renal, 53.6%. Moreover, the growth in the experiment with UO-31 renal was 39.8%; in the experiment on TK-10 renal, 54%; with ACHN renal it was 51.6%; with CAKI-1 renal it was 38.1%; in the experiment with A498 renal it was -5.24% (active); in the experiment with CCRF-CEM leukemia, 11%.
`CC(C)=CC(=O)OCC(=O)O[C@@H]1C[C@]2(C(C)C)O[C@@]1(C)[C@@H]1CC[C@@H](C)[C@H]1[C@@H]2OC(=O)/C=C/c1ccccc1`: the growth in the experiment on HCT-15 colon is 86.8%; in the experiment on HT29 colon, 85.8%; with SNB-75 CNS, 88.7%; in the experiment with U251 CNS, 81.8%; in the experiment on PC-3 prostate, 63.7%; in the experiment with SK-MEL-5 melanoma it was 90.5%. For the same compound, the growth was 78.5% in the experiment on UACC-62 melanoma; 86.9% with LOX IMVI melanoma; 103% in the experiment with SK-MEL-28 melanoma; 89% in the experiment on SK-MEL-2 melanoma; 84.1% with EKVX NSCLC; 39.8% in the experiment on SN12C renal. Besides, the growth with UO-31 renal was -64.7% (active); in the experiment on TK-10 renal, 95.5%; in the experiment on ACHN renal, 4.57% (active); in the experiment with CAKI-1 renal, 12.8%; in the experiment on A498 renal, -79.2% (active); in the experiment on CCRF-CEM leukemia, 78.4%. Moreover, the growth in the experiment on MOLT-4 leukemia was 79.1%.

(Values after PubChem BioAssay (NCI).)
